Measurements: PubChem BioAssay AID1467 (National Center for Advancing Translational Sciences (NCATS), 2008)
Hit rate of the full screen: of about 230,000 compounds, fewer than 10 were called active. The call rests on the fitted dose curve; in most records, active means well fitted curve in the direction sought with a large enough effect; inconclusive means small, poorly fitted or top-dose-only effect, or effect the other way, or another doubt; inactive means no such curve, though single readings can be large or run the other way. Only a sample is shown.

molecular target: Alpha-galactosidase A (Homo sapiens) (UniProt P06280); experiment: qHTS Assay for Inhibitors of Human alpha-Galactosidase at pH 4.5.;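 further: 0% = full activity with enzyme and -100% = basal without enzyme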; details: purified enzyme, 4-MU-alpha-Gal fluorescence; series mostly up to 105 µM; activity change, negative = inhibition: at the top concentration
Sequence (P06280 whole entry, looked up): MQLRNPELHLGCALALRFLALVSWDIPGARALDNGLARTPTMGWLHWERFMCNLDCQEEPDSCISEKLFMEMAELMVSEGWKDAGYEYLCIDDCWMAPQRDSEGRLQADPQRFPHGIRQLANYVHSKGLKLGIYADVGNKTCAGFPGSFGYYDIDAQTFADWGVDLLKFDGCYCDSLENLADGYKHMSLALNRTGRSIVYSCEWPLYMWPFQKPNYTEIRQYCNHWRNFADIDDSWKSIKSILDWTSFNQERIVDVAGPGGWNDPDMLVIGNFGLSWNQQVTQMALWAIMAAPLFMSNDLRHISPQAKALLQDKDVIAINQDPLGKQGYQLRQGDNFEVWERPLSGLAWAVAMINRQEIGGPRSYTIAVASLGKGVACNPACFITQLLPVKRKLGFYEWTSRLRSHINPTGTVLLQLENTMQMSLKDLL
Description: NIH Chemical Genomics Center [NCGC]
NIH Molecular Libraries Probe Production centers Network [MLPCN]
Assay Submitter (PI): Wei Zheng
Alpha-galactosidase is a homodimeric glycoprotein that hydrolyzes the terminal alpha-galactosyl moieties from glycolipids and glycoproteins. Deficiency of this enzyme results in Fabry Disease with progressive accumulation of globotriaosylceramide and other glycosphingolipids in vascular endothelial cells that causes renal failure, myocardial infarction and stroke, and premature death in patients. It has been reported that the improper folding and trafficking of alpha-galactosidase resulting from the genetic mutations may account for a significant numbers of Fabry patients. […] We optimized this alpha-galactosidase assay in 1536-well plate format for identifying the novel small molecule inhibitors with the structures other than the sugar analogs in order to develop the new pharmacological chaperones. Although this assay has the same protocol as PubChem AID 992, this is a separate project and, therefore, is published as a separate assay
NCGC Assay Protocol Summary:
This is a fluorogenic enzyme assay with 4-Methylumbelliferyl alpha-D-galactopyranoside as the substrate and human […] as the enzyme preparation. Upon the hydrolysis of this fluorogenic substrate, the resulting product, […]. 4-Methyllumbelliferone, can be excited at 365 nm and emits at 440 nm. This fluorescence which can be detected by a standard fluorescence plate reader. Data were normalized to the controls for basal activity (without enzyme) and 100% activity (with enzyme). In the AC50 values were determined from concentration-response data modeled with the standard Hill equation.
Assay buffer: 50 mM citric acid (titrated with potassium phosphate to pH 4.5), 0.005% Tween-20, pH 4.5. (pH 4.5 is an optimal condition for this enzyme assay)
1536-well assay protocol for the human alpha-galactosidase:
(1) Add 2 ul/well of enzyme (12 nM final)
(2) Add 23 nL compounds in DMSO solution. The final titration was 0.7 nM to 77 uM.
(3) Add 1 ul of substrate (400 uM final)
(4) Incubate at room temperature for 20 min.
(5) Add 2 ul stop solution (1M NaOH and 1M Glycine mixture, pH 10)
(6) Detect the assay plate in a ViewLux plate reader (PerkinElmer) with Ex=365 nm and Em=440nm.
Keywords: MLSMR, MLPCN, NIH Roadmap, qHTS, NCGC, : Alpha-galactosidase, Fabry Disease, pharmacological chaperone, chaperone therapy

Activity change, negative = inhibition, inactive:
Cc1cn(C2OC[C@@H](O)[C@@H]2CO)c(=O)[nH]c1=O (some centres not stated) -5.03%
Brc1ccc(C2=NCCC(c3ccccc3)O2)cc1 (configuration not stated) -0.0967%
C[C@@H]1C(c2ccc(F)cc2)=NN(c2ccc(Br)cc2)[C@H]1C(=O)N1CCOC1=O 1.05%
Cc1csc(SCC(=O)Nc2sccc2C#N)n1 1.25%
COC(=O)c1ccc(S(=O)(=O)N(CCO)Cc2ccccc2)n1C 1.9%
Nc1nc(C23CC4CC(CC(C4)C2)C3)cs1 -0.438%
CN(CCc1cn[nH]c1)C(=O)CC1C(=O)NCCN1Cc1cccc(Oc2ccccc2)c1 (configuration not stated) 7.92%
Cc1cc(C)nc(SC2CCCCC2NS(=O)(=O)c2ccc(Cl)cc2)n1 (configuration not stated) -10.7%
Cc1ccc(S(=O)(=O)N2CCC(C(=O)OCC(=O)N3CC(=O)Nc4ccccc43)CC2)cc1 -0.506%
Cc1ccc(C2CC(c3cccc(NS(C)(=O)=O)c3)=NN2S(C)(=O)=O)cc1 (configuration not stated) 10.3%
CCOC(=O)C1=C(C)c2ccccc2OC1(C)C(=O)OCC (configuration not stated) -6.68%
Cc1cccc(NC(=S)NCc2ccc3[nH]c4c(c3c2)CCCC4)c1 -1.22%
COc1ccc(-c2c(C)cc3oc(=O)cc(-c4ccccc4)c3c2C)cc1OC -21.7%
OC[C@H]1O[C@@H](n2cnc3c(NC4CCCC4)ncnc32)[C@H](O)[C@H]1O 0.0639%
COC1(C2=NCCN2)COc2ccccc2O1 (configuration not stated) -0.194%
COC(C)C(C(=O)OCC1=CCN2CC[C@H](O)[C@@H]12)C(C)C (some centres not stated) -7.37%
COc1ccc(-c2nc3c(c4c2C[C@H](c2ccccc2)OC4)CN(C(=O)c2ccco2)CC3)c(C)c1 9.81%
CCn1c(SCC(=O)Nc2ccc(C)cc2)nc2nc3c(cc2c1=O)CCCC3 0.427%
Cc1cc(N)n(-c2ccc(S(=O)(=O)N3CCCC3)cc2[N+](=O)[O-])n1 8.19%
Cc1cc(Cl)ccc1OCc1nc(-c2ccncc2)no1 -7.26%
CC(C)(C)NS(=O)(=O)CC12CCC(CC1=O)C2(C)C (configuration not stated) -2.78%
CCn1c(SCc2ccccc2)nc2c(c1=O)SCC2 -18.3%
COc1ccc(-c2nc3c(c4c2C[C@H](c2ccccc2)OC4)CN(C(=O)C2CC2)CC3)c(C)c1 -7.05%
C=CCN1c2ccccc2[C@]23C[C@@H](C(=O)OC)N(S(=O)(=O)c4ccc([N+](=O)[O-])cc4)C2=NC(C(=O)OC)=C(C(=O)OC)[C@H]13 -4.09%
O=C(CSc1cccc[n+]1[O-])c1ccc(Cl)cc1 3.17%
O=C(NCc1cccnc1)c1cnc2ccccc2n1 1.77%
CCCCS(=O)(=O)N1C2=NC(C(=O)OC)=C(C(=O)OC)[C@@H]3N(Cc4ccccc4)c4ccccc4[C@]23C[C@H]1C(=O)OC 7.1%
Nn1c(SCC(=O)Nc2nccs2)nncc1=O -6.09%
O=c1[nH]c(SCc2cccc(F)c2)nc2ccccc12 0.781%
COc1ccc(/C=N/OCC(=O)N(Cc2ccccc2)c2ccccc2C(=O)O)cc1 -13.4%
O=C(COc1cccc(F)c1)Oc1ccc(C(=O)c2ccccc2)cc1 1.38%
COc1ccc(-c2nc3c(c4c2C[C@H](c2ccccc2)OC4)CN(S(=O)(=O)c2c(C)noc2C)CC3)c(C)c1 11.4%
